Bioassay records as filed in PubChem.
TRHR enhancer – TRH receptor (human) allosteric enhancement; P34981; TRHR cells, fluo-8 calcium fluorescence, EC20 TRH enhancement; enhancement, % at 2 µM; 360,000 compounds, 0.66% hits; AID 493056; in the data active = enhancement above about 30%
Target sequence (P34981 whole entry, looked up): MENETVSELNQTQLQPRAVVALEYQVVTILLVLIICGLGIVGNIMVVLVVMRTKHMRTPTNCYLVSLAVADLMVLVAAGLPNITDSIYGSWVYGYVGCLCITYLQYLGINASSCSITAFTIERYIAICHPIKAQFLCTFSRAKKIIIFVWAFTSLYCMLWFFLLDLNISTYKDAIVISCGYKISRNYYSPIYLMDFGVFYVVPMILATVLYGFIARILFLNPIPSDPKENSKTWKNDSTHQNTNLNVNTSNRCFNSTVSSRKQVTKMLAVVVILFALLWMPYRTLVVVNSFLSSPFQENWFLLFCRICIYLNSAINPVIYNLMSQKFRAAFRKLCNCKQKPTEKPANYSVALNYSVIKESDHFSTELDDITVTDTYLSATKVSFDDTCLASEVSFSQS
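Enhancer read-out: after compound pinning and an initial kinetic agonist-mode read, an EC20 of TRH (10 nM final) was injected and fluo-8 calcium signal (Ex 480/Em 530) followed at 1 s/cycle for 100 cycles in TRHR-expressing cells.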
D1 agonist – agonists of human D1 dopamine receptor | HEK293 T-REx D1 cells, calcium flux, agonist mode | P21728 | 360,000 compounds, 1% hits | activation, % at 2 µM | AID 504660
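Agonism was scored from calcium flux recorded over 180 s (1 read/s) after pintool compound addition, following a 10-cycle baseline. Cells were inducible force-coupled HEK293 TREx D1, plated overnight at 30 C and loaded with no-wash calcium dye.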
TRHR ag – agonists of human TRH receptor | P34981 | activation, % at 2 µM | 360,000 compounds, 0.18% hits | TRHR cells, calcium flux fluo-8, FDSS agonist mode
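TRHR-expressing cells loaded with fluo-8 calcium dye; 23 nL library compound pin-transferred, kinetic FDSS fluorescence (Ex 480/Em 530) recorded about 180 s for agonist-induced calcium release, before a 10 nM TRH EC20 addition for potentiator mode.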
D1 potentiator – potentiators of human D1 dopamine receptor; P21728; HEK293 TREx D1 cells, calcium flux, dopamine EC20 potentiation; potentiation, % at 10 µM; 360,000 compounds, 0.036% hits; in the data active = potentiation above about 30%
GRP78 ERSR act – induces the endoplasmic reticulum stress response in human glioma cells; 420,000 compounds, 0.02% hits; Potency, µM, hits mostly activators; AID 602332; U87-MG GRP78 promoter luciferase reporter, 16 h; active = well fitted activation curve with a large enough effect; inconclusive = small, poorly fitted or top-dose-only effect; inactive = no such curve, though single readings can be large or run the other way; also: series mostly up to about 76 µM; nearly all actives have a fitted effect of over 35% in size
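ERSR induction read as luciferase luminescence (Bright-Glo, 10 min at room temperature) in stably transfected human U87-MG glioma cells exposed to compounds for 16 h, using GRP78 as sensor.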
D1 antagonist – human D1 dopamine receptor antagonism. activity change, negative = inhibition, % at 10 µM. AID 504652. P21728. HEK293 TREx D1 cells, calcium flux, dopamine EC80; stronger effect = lower value. 360,000 compounds, 3.2% hits; in the data active = activity change below about -30%
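Using tetracycline-induced force-coupled D1 Hek293 cells and a calcium dye, signals were followed for 180 s after compound, then for 180 s after EC80 dopamine, to detect inhibitors.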
Each line names hits and unclear results; the compound was inactive in the other large screens; ! = not active in a repeat. A selection: hits, their analogues and other compounds. The true share with any hit is near 4%. Rule as the data show it, unless noted: active = activation above about 30%; inactive = the rest.

CCn1c(C(=O)N2CCC(C(=O)NCCCOC)CC2)cc2sccc21	none
CCCCNC(=O)Cn1cnc2ccc(S(=O)(=O)N3CCC(C)CC3)cc2c1=O	none
c1coc(CNC2CCCCCCC2)c1	D1 antagonist -48
N#Cc1nc(COc2ccccc2Cl)oc1N1CCCCCC1	none
CCc1ccc(CN2CCC(CO)(CC3CCCCO3)CC2)o1 (configuration not stated)	D1 antagonist -38
CCOC(=O)N1CCC(NC(=O)c2ccc(N3CCC4(CC3)OCCO4)c([N+](=O)[O-])c2)CC1	none
CCN(CC)CCNC(=O)c1ccc(NS(C)(=O)=O)cc1	none (no result: TRHR enhancer, D1 agonist, TRHR ag, D1 potentiator, D1 antagonist)
COC(=O)C1CCN(Cc2ccc3c(c2)CN(C(=O)c2cc(C4CC4)on2)CCO3)CC1	none (no result: TRHR enhancer, D1 agonist, TRHR ag, D1 potentiator, D1 antagonist)
O=C(NNC1=NS(=O)(=O)c2ccccc21)c1ccc([N+](=O)[O-])cc1	TRHR enhancer 30.4
Nc1nc(-c2ccccc2)c(-c2ccc([N+](=O)[O-])cc2)s1	D1 agonist 71
COCCNC(=O)c1cccc(C)c1[N+](=O)[O-]	D1 antagonist -33
COc1cccc(CNC(=O)c2cc3oc4ccccc4c3n2C)c1OC	D1 antagonist -31.9
CC(=O)Nc1ccc2nc3c(=O)n(C)c(=O)n(C)c3nc2c1	D1 agonist 34
COc1ccc(N2CCN(c3ncccc3-c3nc(-c4ccccc4C)no3)CC2)cc1	D1 antagonist -31
CC(C)NC(=O)[C@@H]1C[C@@H](Sc2ccccn2)CN1C1CCN(C)CC1	none (no result: TRHR enhancer, D1 agonist, TRHR ag, D1 potentiator, D1 antagonist)
CC1CCCCN1C(=O)C1CCN(c2nc(-c3ccccc3)nc3c2CCC3)CC1 (configuration not stated)	TRHR enhancer 39
Cc1c(CNC2CCC(C)CC2)c(C(=O)O)c(C)n1Cc1ccccc1F (configuration not stated)	D1 antagonist -49
COc1c(Cl)cc(C(=O)Nc2ccccc2C(=O)O)cc1Cl	D1 antagonist -37
OCCNc1ncnc2c1c(-c1ccccc1)c(-c1ccccc1)n2Cc1ccco1	none
Cc1cccc(N(CC(=O)NCCSCc2ccccc2)S(=O)(=O)c2ccccc2)c1C	D1 agonist 30.2
O=C(C1CCN(S(=O)(=O)Cc2ccccc2)CC1)N1CCN(c2ncccn2)CC1	none
Cn1nnnc1SCC(=O)Nc1ccc(Oc2ccc(Cl)cc2)cc1	D1 antagonist -30
CN(C)c1nnnn1Cc1ccccc1	none
O=C(COc1ccc(Nc2ccccc2)cc1)OCC(=O)N1CCCCC1	D1 antagonist -37
CCOc1cccc(CNC(=O)c2ccc(N3CCCC3)c(NC(=O)NCc3ccc(F)cc3)c2)c1	D1 antagonist -35
COC(=O)c1ccc(-c2noc(CN(C)CCC3CCCCO3)n2)cc1 (configuration not stated)	D1 antagonist -61
COc1cc2ncnc(NCc3ccccc3)c2cc1OC	none
CCn1ncc(C2=NOC(C(=O)NCC(C)C)C2)c1C (configuration not stated)	none
O=c1oc2cc(O)ccc2cc1-c1nnc(Nc2ccccc2F)s1	TRHR enhancer 39, D1 agonist 405, TRHR ag 187 (no result: GRP78 ERSR act)
O=[N+]([O-])c1ccc(S(=O)(=O)N2CCN=C2SCc2ccc(F)cc2)cc1	none
COc1ccc(-n2nc3c(c2NC(=O)COc2ccccc2F)CS(=O)(=O)C3)cc1	D1 antagonist -38
CCOC(=O)c1c(C)oc2nc(C)nc(NCCCN3CCN(c4ccccc4)CC3)c12	none
Cc1cccc(N(CC(=O)N2CCc3ccccc3C2)S(C)(=O)=O)c1C	none
Cc1ccc(CN(Cc2ccco2)S(=O)(=O)c2ccc(S(=O)(=O)NCC3CCCO3)cc2)cc1 (configuration not stated)	D1 antagonist -35.6
CC(C)(C)c1ccc(-c2nc(SCC(=O)Nc3ccc(Cl)cc3)[nH]c(=O)c2C#N)cc1	D1 agonist 131.7
CC(=O)c1ccc(N2CCN(C(=O)c3cc4c(s3)CCCC4)CC2)cc1	D1 antagonist -35
O=C(Nc1nc2ccccc2n1CCN1CCCCC1)C1CCCCC1	none
COC(=O)c1cc2occc2n1CC(=O)Nc1cccc(SC)c1	none
CC(CC(=O)Nc1ccc(F)cc1)S(=O)(=O)c1cc2c3c(c1)CCN3C(=O)CC2 (configuration not stated)	none
CCOc1ccc(-c2c(C(=O)N/N=C/c3ccc(C)cc3)nnn2-c2nonc2N)cc1	D1 agonist 44
O=[N+]([O-])c1ccc(NC(=S)NCCc2ccccc2)cc1	D1 antagonist -37
O=C(Oc1ccc2c(c1)O/C(=C\c1ccncc1)C2=O)c1cccs1	D1 agonist 37
COc1ccc(C=Nc2cccnc2N)cc1	none
COc1ccc(NC(=O)COc2ccc(S(=O)(=O)NC3CCCCC3)cc2)cc1OC	none
COc1c(Cl)cc(Cl)cc1/C=C(\C#N)c1nc2ccccc2[nH]1	D1 antagonist -61
COc1ccccc1CNC(=O)c1cnn(-c2nccc(-c3cccs3)n2)c1C	none (no result: TRHR enhancer, D1 agonist, TRHR ag, D1 potentiator, D1 antagonist)
CC(=O)c1cccc(CN2CCCC(C(=O)Nc3cccc(-n4cccn4)c3)C2)c1 (configuration not stated)	none
CC(c1ccccc1)n1c(S(=O)(=O)O)nc2ccccc21 (configuration not stated)	none
O=C(CNC(=O)c1ccc(Br)o1)Nc1ccncc1	D1 antagonist -63.5
CCOC(=O)c1cc(CC)sc1NC(=O)COC(=O)c1cnccn1	none
CCC1(C)CC(C(N)=S)CCO1 (configuration not stated)	none
CCCOC(=O)/C(=C\c1ccc([N+](=O)[O-])o1)NC(=O)c1ccccc1	none
Cc1cccc(/C=N/NC(=O)C2CCCNC2=O)c1 (configuration not stated)	D1 antagonist -85
CCCc1cc(=O)[nH]c(SCC(=O)N2CC3(C)CC2CC(C)(C)C3)n1 (configuration not stated)	D1 antagonist -46.9 (no result: D1 potentiator)
COc1ccc(C(=O)N2CCN(CCc3ccccn3)CC2)cc1	D1 agonist 50!, D1 antagonist -46!
O=C1CN(C(=O)c2cccc(S(=O)(=O)N3CCCC3)c2)c2ccccc2N1	TRHR enhancer 40.7
O=C(CCN1CCC(c2ccc(Cl)s2)=N1)c1ccc(Cl)s1	D1 agonist 40
CCOC(=O)c1ccc(COc2ccc(C(C)C)cc2)o1	none
Cc1ccc(S(=O)(=O)Nc2ccc(NC(=O)c3c(F)c(F)c(F)c(F)c3F)cc2)cc1	D1 agonist 47
CCCCN(C)CCCNC(=O)c1cn(C)c2ccc(S(=O)(=O)N(C)C3CCCCC3)cc2c1=O	none
Cc1ccc(NC(=O)CCN2C(=O)c3ccccc3C2=O)cc1	none
Cc1ccc2[nH]c(C)cc(=O)c2c1	GRP78 ERSR act 45µM (no result: TRHR enhancer, D1 agonist, TRHR ag, D1 potentiator, D1 antagonist)
N/C(=N\OC(=O)COc1ccc(Br)cc1)c1ccncc1	D1 antagonist -39.5
